Data from the supplement of paper PMC3484114.
± gives the standard deviation.

Test system: OVCAR-3-derived ovarian cancer stem-like cells (spheroids)
Experiment: cell growth relative to untreated control; higher = more growth (less inhibition)
Conditions: 2.29 µM; 96 h
Procedure, shortened: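 Stem-like cells derived from OVCAR-3 spheroids were dissociated with trypsin and seeded at 50,000 cells/mL in stem cell medium in ultra-low attachment 96-well plates, then preincubated for 24 h. Each compound was added at 2.29 uM to 4 replicate wells and left for 96 h at 37°C, 5% CO2. Viability came from TOX8 resazurin fluorescence (ex 560/em 590 nm) read after 4 h. Percent growth was expressed relative to untreated wells, after blank subtraction and removal of outliers by the Grubbs test.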

Compound | cell growth
CCCCCCCCCCCCCCCCOP(=O)([O-])OCC[N+](C)(C)C | 85.9 ± 16%
CO[C@@H]1C[C@](C)(O)Cc2cc3c(c(O)c21)C(=O)c1c(O)cc2c(c1C3=O)O[C@@H]1O[C@@]2(C)[C@H](O)[C@@H](N(C)C)[C@@H]1O | 37.7 ± 42%
CC1=C2C(=CO[C@H](C)[C@H]2C)C(=O)C(C(=O)O)=C1O | 112 ± 18%
O=C1NC(=O)[C@H]2[C@H]3C=C[C@@H]([C@@H]12)[C@@H]1[C@H]2C(=O)NC(=O)[C@H]2[C@H]31 | 121 ± 29%
C=C1CC[C@@H]2[C@](C)(CO)[C@H](O)CC[C@@]2(C)[C@@H]1C/C=C1/C(=O)OC[C@H]1O | 119 ± 38%
O=C(c1ccccc1)C1OC12C(=O)Nc1c(Cl)cc(Cl)cc12 (stereo not given) | 94.6 ± 19%
C=C(CN(C)C)C(=O)c1ccccc1Cl | 84 ± 22%
O=C1C=C(Nc2ccccc2C(=O)CC(=O)C(=O)Nc2ccc(Cl)cc2)c2ccccc2C1=O | 49.4 ± 15%
COC(=O)C[S+]([O-])c1ccccc1 (stereo not given) | 84.6 ± 18%
COc1ccc2c(c1)CCc1c-2n[nH]c1-c1[nH]nc2c1CCc1cc(OC)ccc1-2 | 87.5 ± 18%
O=c1cnn(C2OC(CO)C(O)C2O)c(=S)[nH]1 (stereo not given) | 100 ± 24%
COC(=O)c1ccccc1NC(=O)C(=O)CC(=O)c1ccccc1NC1=CC(=O)C(=O)c2ccccc21 | 65.5 ± 12%
O=C1c2ccccc2C(=O)c2c(NCCNCCO)ccc(O)c21 | 67.2 ± 44%
O=C(c1ccccc1)C(c1ccccc1)C1(O)C(=O)Nc2c(Cl)cc(Cl)cc21 (stereo not given) | 114 ± 29%
CCC(C#N)(c1ccccc1)N(CCc1ccccc1)C(=O)c1ccccc1 (stereo not given) | 129 ± 28%
Nc1nc(N)c(N=Nc2ccccc2)c(=O)[nH]1 | 84.4 ± 21%
O=c1oc2ccccc2cc1-c1ccc([N+](=O)[O-])cc1 | 38.6 ± 7.1%
COC1/C=C/OC2(C)Oc3c(C)c(O)c4c(c3C2=O)C(=O)C=C(NC(=O)/C(C)=C\C=C\C(C)C(OC=O)C(C)C(O)C(C)C(OC(C)=O)C1C)C4=O (stereo not given) | 66.6 ± 67%
COc1ccc(Cc2nc3ccccc3s2)cc1OC | 98.9 ± 21%
CC(CN(C)C)C(=O)c1ccccc1C(=O)O (stereo not given) | 92.7 ± 31%

Compound | cell growth
CN1CCCC2C(c3ccccc3)C(C3=NCCCC3)C(c3ccccc3)CC21 (stereo not given) | 110 ± 27%
Cc1ccc2ccc3ccc(C)nc3c2n1 | 18.5 ± 10%
Nc1nc(N)c2cc(Sc3cccc(C(F)(F)F)c3)ccc2n1 | 94.4 ± 24%
N#CCCN(c1ccc(C=O)cc1)S(=O)(=O)c1ccccc1 | 116 ± 22%
C[CH2][Ge]([CH2]C)([CH2]C)[O]C(=O)CCC(=O)[O][Ge]([CH2]C)([CH2]C)[CH2]C | 110 ± 7.5%
CCCCCCCCCCCCCCCC[N+](C)(C)Cc1ccc(F)cc1 | 54.1 ± 9.8%
C=C(C)[C@@H]1CC[C@]2(C)CC[C@]3(C)[C@H](CC[C@@H]4[C@@]5(C)CC[C@H](O)C(C)(C)[C@@H]5CC[C@]43C)[C@@H]12 | 121 ± 19%
CC(C)=CC1C(C(=O)O)C1(C)C (stereo not given) | 103 ± 37%
CCc1cccc(C(C)C)c1NC(=O)/C(=N\NC(N)=O)C(C(=O)OC)c1cnc2ccccc2n1 (stereo not given) | 71.4 ± 14%
COc1cc2oc3cc(=O)cc4oc(-c5ccccc5)cc(c2c2c1CCC(c1ccccc1)O2)c43 (stereo not given) | 150 ± 80%
Nc1ccn([C@@H]2O[C@H](CO)[C@@H](O)[C@@H]2O)c(=O)n1 | 76.6 ± 11%
OC[C@H]1O[C@@H](n2cnc3cncnc32)[C@H](O)[C@@H]1O | 10.4 ± 3.1%
O=C(CC1(O)C(=O)Nc2c(Cl)cc(Cl)cc21)c1ccc([N+](=O)[O-])cc1 (stereo not given) | 101 ± 29%
Cc1cc(N)c2ccccc2[n+]1CCCCCCCCCC[n+]1c(C)cc(N)c2ccccc21 | 41.9 ± 7.2%
Cc1cc2nc(C=C(C(F)(F)F)C(F)(F)F)oc2cc1C | 130 ± 36%
CC(=O)[O][Hg].c1ccc2c(c1)ccc1ccccc12 | 132 ± 32%
CC(=O)N=C1N(/C=C2\C(=O)Oc3ccccc3C2=O)C(=O)/C(=C/c2ccccc2Cl)N1C | 122 ± 43%
COc1ccc(C2=Nc3ccccc3SC(C)C2)cc1 (stereo not given) | 91.1 ± 17%
COc1ccc(/C=C2\CCCc3ccccc3C2=O)cc1 | 54.4 ± 10%
O=C(/C=C/c1c(O)ccc2ccccc12)c1cccc(O)c1 | 94.3 ± 20%
